# Assay outcomes deposited in PubChem BioAssay by Broad Institute.
# T cruzi growth-1: T. cruzi proliferation inhibition; T. cruzi beta-gal in NIH3T3, GalScreen luminescence, 90 h; AID 624255; inhibition, % at 8.34 µM; actives 5.9% (n = 77,000);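 active means mean inhibition above about 93%, with at least 55% of replicates each passing it, limit read from the data, passing the limit was not always enough; inconclusive means only one of those two conditions holds; inactive means neither condition holds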
# C diff HTS: C. difficile growth inhibition | growth activity, negative = inhibition, % at 16 µg/mL (by protocol) | AID 1259249 | Clostridium difficile clinical isolate growth, OD600, 24 h; hits give low values | actives 0.25% (n = 86,000);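 active means mean growth activity at or below -80% and every replicate also at or below -80%; inconclusive means mean at or below -80% but some replicate above -80%; inactive means mean growth activity above -80%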;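 further: 0% = DMSO wells and -100% = levofloxacin 16 µg/mL wells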
# Pf Dd2 inh: P. falciparum Dd2 growth inhibition; SYBR Green, 72 h; hits give low values; activity change, % at 10 µM; actives 2.3% (n = 94,000); AID 1159554; in the data active means activity change below about -80%; inconclusive means no clear call, values can overlap the other calls
# T cruzi growth-2: blocks T. cruzi growth in NIH3T3 host cells; shares compounds with T cruzi growth-1; T. cruzi beta-gal in NIH3T3, GalScreen luminescence, 90 h; inhibition, % at 8.35 µM; actives 72% (n = 5,600); AID 651739;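 active means mean replicate inhibition above about 95% and at least 55% of replicates individually reaching it, limit read from the data; inconclusive means only one of the two criteria is met; inactive means neither criterion is met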
# T cruzi growth-3: inhibitors of T. cruzi proliferation; inhibition, % at 2.09 µM; shares compounds with T cruzi growth-1; actives 21% (n = 5,600); T. cruzi beta-gal in NIH3T3, GalScreen luminescence, 90 h; AID 651740;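 active means mean inhibition above about 95%, with at least 55% of replicates also reaching it, limit read from the data; inconclusive means meets just one of the two conditions; inactive means meets neither condition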;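 further: plate controls were neutral control median for no effect and positive control median for full effect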
# 3T3 cytotox: kills mouse NIH/3T3 fibroblasts. AID 651742. shares compounds with T cruzi growth-1. cytotoxicity (signal decrease), % at 8.35 µM. actives 14% (n = 5,600). NIH/3T3 viability, CellTiter-Glo ATP luminescence, 90 h;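 active means mean signal decrease across replicates above about 35% based on untreated-well scatter, with enough replicates individually passing, limit read from the data; inconclusive means no rule stated though some were filed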;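 further: 0% = median of neutral control wells and 100% = median of positive control wells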
# NIH3T3 tox 2: NIH/3T3 (mouse) viability loss. inhibition, % at 24.9 µM. shares compounds with T cruzi growth-1. NIH/3T3 viability, CellTiter-Glo ATP luminescence, 90 h. actives 56% (n = 5,600);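 active means mean loss of cell viability signal at or above a set limit, and enough replicates individually reaching it; inconclusive means meets only the mean limit or only the replicate share; inactive means meets neither condition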;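 further: 0% = median of neutral control wells and 100% = median of positive control wells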
# Active calls of the source: *; ? = inconclusive; · = no result given; ! = a repeat was not active. The list is not random: actives were taken first. Their share in the collection is about 6.7%.
SMILES,T cruzi growth-1,C diff HTS,Pf Dd2 inh,T cruzi growth-2,T cruzi growth-3,3T3 cytotox,NIH3T3 tox 2
COC(=O)C[C@@H]1CC[C@@H]2[C@H](COc3ccc(NC(=O)NCc4ccccc4)cc3C(=O)N2C)O1,5,1,5,·,·,·,·
Cc1ccc(-c2ccc3c(c2)O[C@H](CN(C)Cc2ccc(C(=O)O)cc2)[C@@H](C)CN([C@H](C)CO)S3(=O)=O)cc1,61,-4,-30,·,·,·,·
N#Cc1cccc(-c2ccc([C@@H]3[C@H](CO)N4CCCCN(C(=O)Nc5ccccc5)C[C@@H]34)cc2)c1,98*,37,-17,108*,88,36*,106*
O=C(C[C@H]1C=C[C@H](NS(=O)(=O)c2ccccc2)[C@H](CO)O1)N1CCN(c2ccccc2)CC1,·,0,33,·,·,·,·
COc1ccc(-c2ccc3n(c2=O)C[C@@H]2[C@@H](CO)[C@H](C(=O)N(C)C)N(CC4CC4)[C@H]32)cc1,103*,10,-3,22,9,-3,19
C[C@H](CO)N1C[C@H](C)[C@H](CN(C)S(=O)(=O)c2cccc(F)c2)Oc2cc(C#CCN(C)C)ccc2S1(=O)=O,·,1,-1,·,·,·,·
COc1cccc(S(=O)(=O)N2CCCCN3[C@@H](CO)[C@H](c4ccc(C#CC5CC5)cc4)[C@@H]3C2)c1,107*,12,4,109*,89,16,105*
CN1c2ccc(-c3cccc(C#N)c3)cc2[C@H]2[C@H](CCN2C(=O)CN2CCOCC2)[C@H]1CO,?,-9,-26,108*,9,2,16
O=C(N[C@H]1CC[C@H](CCn2cc(-c3ccccn3)nn2)O[C@@H]1CO)c1ccccc1,·,0,·,·,·,·,·
Cc1noc(C)c1S(=O)(=O)Nc1ccc2c(c1)C(=O)N([C@@H](C)CO)C[C@H](C)[C@H](CN(C)S(C)(=O)=O)O2,-25,-2,27,·,·,·,·
C[C@H](CO)N1C[C@H](C)[C@H](CN(C)Cc2cncnc2)Oc2cc(/C=C/c3ccccc3)ccc2S1(=O)=O,75,1,-45,·,·,·,·
CCS(=O)(=O)N1CC2(CN[C@H](CO)c3c2c2ccc(OC)cc2n3C)C1,·,·,24,·,·,·,·
CO[C@@H]1CN(C)C(=O)c2cc(NC(=O)Nc3cccc(F)c3)ccc2OC[C@H](C)N(C(=O)C2CC2)C[C@@H]1C,26,-10,-47,·,·,·,·
C[C@@H]1CCCCO[C@@H](CN(C)S(=O)(=O)c2ccc(Cl)cc2)[C@H](C)CN([C@H](C)CO)C(=O)c2cc(NC(=O)Nc3ccc(C(F)(F)F)cc3)ccc2O1,70,14,-77,·,·,·,·
Cn1cnc(S(=O)(=O)N[C@@H]2CC[C@@H](CC(=O)NCC3CCCCC3)O[C@@H]2CO)c1,35,-2,13,·,·,·,·
C[C@@H]1CCCCO[C@@H](CN(C)C(=O)Nc2cccc3ccccc23)[C@@H](C)CN([C@@H](C)CO)C(=O)c2cc(NC(=O)C3CCCCC3)ccc2O1,?,18,-90*,110*,69,-5,0
CC(C)NC(=O)N(C)C[C@@H]1OCCCC[C@H](C)Oc2ccc(NS(=O)(=O)c3ccc(Cl)cc3)cc2C(=O)N([C@@H](C)CO)C[C@@H]1C,2,5,·,·,·,·,·
C[C@@H]1CN([C@@H](C)CO)C(=O)c2cc(NS(=O)(=O)c3ccc(F)cc3)ccc2O[C@H]1CN(C)C(=O)Nc1ccc(F)cc1,-24,-2,2,·,·,·,·
O=C(CN1CCOCC1)N1CC[C@H]2[C@H](CO)Nc3ccc(-c4ccc(F)cc4)cc3[C@H]21,86,3,-25,·,·,·,·
COc1ccccc1CNC(=O)C[C@@H]1CC[C@H]2[C@@H](COC[C@H](O)CN2Cc2ccc3c(c2)OCO3)O1,101*,88,-7,76,28,12,7
CCCC#Cc1ccc2c(c1)O[C@@H](CN(C)Cc1ccncc1)[C@@H](C)CN([C@@H](C)CO)S2(=O)=O,113*,8,-41,102*,96*,26,100*
C[C@@H]1CN([C@@H](C)CO)C(=O)c2cc(NC(=O)Cc3ccccc3)ccc2O[C@@H]1CN(C)Cc1ccc(Cl)c(Cl)c1,105*,14,1,98*,16,28,96*
C[C@@H]1CN([C@H](C)CO)S(=O)(=O)c2ccc(-c3cccc(F)c3)cc2O[C@@H]1CN(C)S(=O)(=O)c1ccc(F)cc1,98*,3,0,100*,89,47*,47*
C/C=C/c1ccc([C@H]2[C@@H](CO)N3CCCCN(S(=O)(=O)c4cccc(C)c4)C[C@H]23)cc1,102*,17,-72,101*,90,18,104*
CC(C)C#Cc1ccc([C@H]2[C@@H](CO)N(C(=O)C3CCC3)[C@H]2C#N)cc1,37,4,26,·,·,·,·
SMILES,T cruzi growth-1,C diff HTS,Pf Dd2 inh,T cruzi growth-2,T cruzi growth-3,3T3 cytotox,NIH3T3 tox 2
C/C=C/c1ccc([C@H]2[C@@H](CNCC)N(c3nc(C)c(C)s3)[C@H]2CO)cc1,87,26,-38,·,·,·,·
COc1ccc(S(=O)(=O)N[C@@H]2CC[C@@H](CC(=O)NCc3ccccc3F)O[C@H]2CO)cc1,9,2,23,·,·,·,·
COc1ccc(S(=O)(=O)Nc2ccc3c(c2)C(=O)N([C@H](C)CO)C[C@H](C)[C@H](CN(C)S(=O)(=O)c2ccccc2)OCCCC[C@@H](C)O3)cc1,·,-3,-18,·,·,·,·
C[C@@H]1CN([C@@H](C)CO)S(=O)(=O)c2ccc(-c3ccc(C#N)cc3)cc2O[C@@H]1CN(C)Cc1cccc(F)c1,·,10,-18,·,·,·,·
COc1ccc(S(=O)(=O)N(C)C[C@@H]2OCCCC[C@@H](C)Oc3ccc(NS(=O)(=O)c4ccc(F)cc4)cc3C(=O)N([C@@H](C)CO)C[C@H]2C)cc1,101*,7,-2,103*,65,-31,-6
C[C@@H]1CCCCO[C@@H](CN(C)C(=O)Nc2cccc3ccccc23)[C@H](C)CN([C@@H](C)CO)C(=O)c2cc(NC(=O)c3ccccc3)ccc2O1,89,-2,57,·,·,·,·
CCCNC(=O)C[C@H]1CC[C@@H]2[C@H](COC[C@@H](O)CN2Cc2ccc(Cl)c(Cl)c2)O1,12,1,-4,·,·,·,·
CC(=O)N1CC2(C1)[C@@H](c1ccc(-c3ccccc3C)cc1)[C@@H](CO)N2C(C)=O,·,13,37,·,·,·,·
NCC[C@@H]1CC[C@@H](NC(=O)C2CCCCC2)[C@H](CO)O1,·,4,6,·,·,·,·
C[C@H](O)C#Cc1ccc2c(c1)O[C@H](CN(C)Cc1ccc(-c3ccccc3)cc1)[C@H](C)CN([C@@H](C)CO)S2(=O)=O,109*,0,8,99*,101*,47*,104*
